Inconclusive results are not listed. Activity calls are given as the source filed them. Calls come from the whole dose curve; as a rule, active = well fitted cell-killing curve with a large enough effect in the repeat runs; inconclusive = weak or mixed curves, or effect the other way; inactive = no such curve, though single readings can be large or run the other way.

A short description of this experiment: qHTS assay to identify small molecule antagonists of the peroxisome proliferator-activated receptor gamma (PPARg) signaling pathway - cell viability counter screen (AID 743194). Note: nearly all actives have a fitted effect of over 55% in size. The settings on record: PPARg-bla HEK293H viability, CellTiter-Glo luminescence, 17 h, co-treated with 50 nM rosiglitazone; series mostly up to 62.6 µM. An excerpt: U.S. Tox21 Program National Center for Advancing Translational Sciences [NCATS] NIH Chemical Genomics Center [NCGC] U.S. Environmental Protection Agency [EPA] National Institutes of Environmental Health Sciences [NIEHS] National Toxicology Program [NTP] U.S. Food and Drug Administration [FDA] Tox21 Assay Overview: The peroxisome proliferator-activated receptors (PPARs) are lipid-activated transcription factors of the nuclear receptor superfamily with three distinct subtypes namely PPAR alpha, PPAR delta (also called PPAR beta) and PPAR gamma (PPARg). All these subtypes heterodimerize with Retinoid X receptor (RXR) and these heterodimers regulate transcription of various genes. PPAR-gamma receptor (glitazone receptor) is involved in the regulation of glucose and lipid metabolism. To identify the compounds that activate PPAR-gamma signaling, GeneBLAzer PPAR gamma UAS-bla HEK293H cell line (Invitrogen, Carlsbad, CA, USA) containing a beta-lactamase reporter gene under the control of an Upstream Activator Sequence (UAS) was used to screen the Tox21 compound library. The cytotoxicity of the Tox21 compound library against the PPARg-bla cell line was tested in parallel by measuring the cell viability using CellTiter-Glo assay in the same wells.
Tox21 Assay Protocol Summary: PPARg-bla cells were dispensed at 3000 cells/5uL/well in 1536-well black wall/clear bottom plates using a Multidrop Combi (Thermo Fisher Scientific, Waltham, MA) dispenser. After the assay plates were incubated at 37 C and 5% CO2 for 5 h, 23 nL of compounds dissolved in DMSO, positive controls or DMSO only was transferred to the assay plate by a Pintool station (Kalypsys, San Diego, CA), followed by addition of 1ul Rosiglitazone (50 nM, final concentration in the wells). The assay plates were incubated at 37 C for 17 h, and then 1 uL of LiveBLAzerTM B/G FRET substrate was added using a Bioraptr Flying Reagent Dispenser (FRD) workstation (Beckman Coulter, Indianapolis, IN, USA). The assay plates were incubated at room temperature for 1 h and fluorescence intensity was measured by an Envision plate reader (PerkinElmer, Shelton, CT). For cell viability readout that measures cytotoxicity, 4 ul/well of CellTiter-Glo reagent was added into the assay plates using a Flying Reagent Dispenser. After 30 min incubation at room temperature, the luminescence intensity in the plates was measured using a ViewLux plate reader (PerkinElmer).
In general terms: Quantitative high-throughput screening tests each substance at several concentrations.
With `CCO[Si](CCCN)(OCC)OCC`, the outcome was inactive.

For the compound `OCc1cccc(Oc2ccccc2)c1`, the outcome was inactive.

On to `CC(=O)CC(C)(C)O`, for which the result was inactive.

In the case of `O=C(O)CCCCCCCCC(=O)O`, the outcome was inactive.

Consider `CC(O)CC(C)(C)O` (stereo not given), for which the outcome was inactive.

With `OCc1ccccc1`, the outcome was inactive.

Turning to `CCCCCCCC=O`, the outcome was inactive.

For `CCCCCCCO`, the result was inactive.

Turning to `Brc1ccc(Br)c(Br)c1`, the result was inactive.

Turning to `O=C1C(c2[nH]c3ccccc3c2O)=Nc2ccccc21`, the result was inactive.

`NC(=S)NNC(N)=S`: the outcome was inactive.

Regarding `CC(C)OC(=O)COc1ccc(Cl)cc1Cl`, the result was inactive.

Consider `COc1ccc([N+](=O)[O-])cc1N`, for which the outcome was inactive.

In the case of `C=CCCCCCCCCC(=O)O`, the result was inactive.

In the case of `C=CC[N+](C)(C)CC=C`, the result was inactive.

In the case of `COC(=O)c1cccnc1`, the result was inactive.

As for `O=S(=O)(O)c1ccccc1`, the outcome was inactive.

For the compound `NCCNCCN`, the outcome was inactive.

On to `CN/C(=C\[N+](=O)[O-])NCCSCc1csc(CN(C)C)n1`, for which the outcome was inactive.

For `OC1C(O)C(O)C(O)C(O)C1O` (stereo not given), the outcome was inactive.

In the case of `CC(C)(Oc1ccc(CCNC(=O)c2ccc(Cl)cc2)cc1)C(=O)O`, the result was inactive.

`N#Cc1ccccc1`: the result was inactive.

Turning to `CC(CCl)OP(=O)(OC(C)CCl)OC(C)CCl` (stereo not given), the outcome was inactive.

As for `C=C(C)C(=O)OCC(C)C`, the result was inactive.

`Nc1ccc(Cl)c(N)c1`: the result was inactive.

As to `c1ccc2c(c1)Cc1ccccc1-2`, the result was inactive.

For `COc1ccc(CCC(C)=O)cc1`, the outcome was inactive.

In the case of `CN1C(=O)CC[C@H]1c1cccnc1`, the result was inactive.

For the compound `CC(=O)OC1CC(C)OC(C)O1` (stereo not given), the result was inactive.

As to `CC(C)CC(=O)CC(C)CC(C)C` (stereo not given), the result was inactive.

As for `C=C(C)CNCC`, the outcome was inactive.

On to `CCOC(=O)c1ccc(N)cc1`, for which the result was inactive.

On to `COC(=O)CCCC(=O)OC`, for which the outcome was inactive.

In the case of `C[Si]1(C)O[Si](C)(C)O[Si](C)(C)O[Si](C)(C)O1`, the outcome was inactive.

`CCNc1ccccc1`: the outcome was inactive.

Take `O=C(O)/C=C/C(=O)O`: the outcome was inactive.

For `C[C@]12CCC(=O)C=C1CC[C@@H]1[C@@H]2[C@@H](O)C[C@@]2(C)[C@H]1CC[C@]2(O)C(=O)CO`, the outcome was inactive.

In the case of `O=C(O)c1cc2ccccc2cc1O`, the result was inactive.

As for `c1ccc(Oc2ccccc2)cc1`, the outcome was inactive.

On to `COc1ccc(N)c(C)c1`, for which the result was inactive.
